# Assay outcomes as filed in PubChem BioAssay.
# LASV entry inh – blocks Lassa virus binding to or entry into cells. actives 1.2% (n = 300,000). Potency, µM (series often up to 37.9 µM), for the others: top-dose activity change, negative = inhibition, usual class: inhibitors. Lassa virus pseudotype entry inhibition, cell reporter; calls by dose curve; tested in HEK293 cells; further: potency means the concentration at half of the fitted maximal effect; nearly all actives have a fitted effect of over 50% in size
# FMDV inh – antivirals against foot and mouth disease virus. actives 1.2% (n = 410,000). FMDV antiviral cell-based qHTS. Potency, µM (titrated, usually from 57.9 µM), for the others: top-dose activity change, negative = inhibition, actives largely listed as inhibitors; calls by dose curve; tested in HEK293T cells; further: read-out not given here; potency means the concentration at half of the fitted maximal effect; nearly all actives have a fitted effect of over 45% in size
# HCMV inh – blocks human cytomegalovirus replication | HFF cells, HCMV-luciferase reporter, 72 h; hits give low values | activity change, negative = inhibition, % at 57.5 µM | actives 4.5% (n = 410,000); in the data active means activity change below about -60%; inconclusive means no clear call, values can overlap the other calls; inactive means above about -39%
#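 Two-dose cell screen: HFF monolayers treated with compounds and infected with luciferase-expressing HCMV at 1 PFU/cell, 72 h at 37C, then lysed for luciferase measurement.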
# HCV inhibitor – HCV inhibition; actives 3.4% (n = 340,000); AID 651820; Huh7.5.1 HCVcc-Cre infection, luciferase reporter, 44 h; Potency, µM (top dose mostly 41.8 µM), without a hit: at the highest dose activity change, negative = inhibition, hits mostly inhibitors; active means well fitted inhibition curve with a large enough effect; inconclusive means small, poorly fitted or top-dose-only effect, or another doubt; inactive means no such curve, though single readings can be large or run the other way; further: potency means the concentration at half of the fitted maximal effect
#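 Antiviral activity was scored by luciferase reporter output from cells infected with HCVcc-Cre (~0.5 moi) in presence of compound, 44 h infection period, cells seeded 1,000/well 4 h prior.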
# MARV entry inh – inhibitors of Marburg virus binding or cell entry | Marburg virus pseudotyped entry inhibition, cell reporter | Potency, µM (titrated, usually from 37.8 µM), for inactives: at the top dose activity change, negative = inhibition, most hits filed as inhibitors | actives 1.8% (n = 300,000) | AID 540276; calls by dose curve; tested in HEK293 cells; further: potency means the concentration at half of the fitted maximal effect
# Starred values were filed as active, the others as inactive; ? = inconclusive; . = no result shown; ! = not confirmed by another sample; [ ] = another dose, or the depositor's remark. An excerpt weighted towards active compounds, which were near 7.9% of everything screened. On the % scale 0 is the no-effect control and ±100 the full control effect.
SMILES,LASV entry inh,FMDV inh,HCMV inh,HCV inhibitor,MARV entry inh
COc1cc(C)ccc1NC(=O)Cc1csc(NC(=O)Nc2ccccc2OC)n1,?,?,-10.1,8.91µM*,?
COCCCNC(=O)Cn1c(=O)n(-c2cccc(C)c2)c(=O)c2c3c(sc21)CN(C(C)=O)CC3,.,11.2%,3.2,.,6.7%[46.1 µM]
COC(=O)c1cc2c(cc1NC(=O)c1cnn(-c3ccc(C)cc3)c1-n1cccc1)OCO2,-4.3%[46.1 µM],-5.8%,-13.7,.,.
O=C(/C=C/c1cccc(C(F)(F)F)c1)Nc1cccc(C(F)(F)F)c1,?,-54.1%,-99.1*,?,?
COc1ccc(-c2c(C#N)c(SCC(=O)Nc3ccc(C)c(C)c3)nc(C)c2C(=O)Nc2ccccc2)cc1OC,-2.3%[46.1 µM],2.0%,1.0,.,.
Nc1c(C(=O)Nc2ccc(Cl)cc2)sc2nc3c(cc12)N1CCC3CC1,?,?,-86.1*,.,0.3%[46.1 µM]
Cc1c(C(=O)N(C)C)sc2c1c(=O)n(-c1ccc(F)cc1)c(=O)n2Cc1ccccc1C#N,20.4%[46.1 µM],-14.2%,12.6,.,.
CCOc1ccc(S(=O)(=O)Nc2cccc(N(C)S(C)(=O)=O)c2)cc1,?,-15.9%,-35.4,10µM*,-22.1%[46.1 µM]
CC(=O)O[C@H](C(=O)O[C@@H]1C[C@@H](CCC[C@H]2O[C@H](C(=O)OC(C)C)CC[C@@H]2C)O[C@@H](CC#N)C1)c1ccccc1,.,.,.,.,6.9%[14.2 µM]
CCC(C)(C)n1nnnc1C(C(C)C)N(Cc1ccco1)Cc1cc2cc3c(cc2[nH]c1=O)OCO3 (centres undefined),2.1%,?,68.3,22.4µM*,16.4µM*
O=C(Nc1ccc(S(=O)(=O)N2CCc3ccccc32)cc1)c1ccc2c(c1)OCO2,27.4%[14.3 µM],-22.9%,-84.8*,?,-26.9%
Cc1cccc(-n2cc(CN(C)Cc3nccn3C)c(-c3cccc(F)c3)n2)c1,.,-18.3%,6.4,?,.
COc1cccc2[nH]c3c(N4CCCCC4)ncnc3c12,15.4%,2.4%,56.2,-1.5%,9.5%
O=C(CCCSc1ccccc1)Nc1ccc(Cl)c(S(=O)(=O)N2CCOCC2)c1,?,25.1µM*,0.0,?,?
Cc1onc(-c2c(Cl)cccc2Cl)c1C(=O)NC(=S)N1CCOCC1,.,-14.8%,-13.8,13.0%,1.6%
CCOc1ccc(S(=O)(=O)Nc2cccc(OC)c2)cc1,-16.1%,43.7%,?,10µM*,?
C[C@H](CO)N1C[C@H](C)[C@@H](CN(C)Cc2ccc(Oc3ccccc3)cc2)Oc2c(NC(=O)C3CC3)cccc2C1=O,.,-13.9%,-31.5,15.8µM*,.
CCOC(=O)c1ccc(COc2ccc(C(C)C)cc2)o1,?,5.4%,25.4,4.0%,?
Cc1c(NC(=O)/C(C#N)=C/c2ccc(-c3cc(Cl)ccc3Cl)o2)c(=O)n(-c2ccccc2)n1C,16.7%,-12.1%,?,?,5.1%
O=C(/C=C/c1cccc(C(F)(F)F)c1)NNC(=O)c1ccncc1,5.5%,-18.3%,-76.4*,?,-1.9%[46.1 µM]
CCOCCOC(=O)c1ccc2c(c1)N(Cc1ccccc1C#N)C(=O)c1ccccc1S2(=O)=O,?,-9.7%,-1.6,.,.
CCOc1ccc(-c2nc(CNC(=O)NC3CCCCC3)c(C)o2)cc1,26.3%[46.1 µM],17.2%,8.6,.,.
CCCc1cc(N2CCN(c3ccccc3)CC2)n2cnnc2n1,-8.7%[46.1 µM],?,?,.,4.0%[46.1 µM]
O=C(CC[C@H]1O[C@@H](n2cnc3c(NC(=O)c4ccccc4)ncnc32)[C@H](O)[C@@H]1O)NCc1cccc2ccccc12,.,-15.6%,-63.8*,.,.
COc1ccc(CCn2c3c(c(=O)[nH]c2=O)C(NC(=O)c2ccccc2)(C(F)(F)F)C(=O)N3)cc1OC (centres undefined),13.7%[46.1 µM],-8.3%,5.6,.,11.1%[46.1 µM]
SMILES,LASV entry inh,FMDV inh,HCMV inh,HCV inhibitor,MARV entry inh
Cc1ccc(CN2CCN(C3CCN(C(=O)Nc4ccc(C)cc4Cl)CC3)C(=O)C2=O)cc1,-9.7%[46.1 µM],-9.1%,2.4,.,.
COc1cc(-c2nc(C)cnc2C)cc2c1OCCN(C(=O)Cc1cc(OC)c(OC)c(OC)c1)C2,.,-4.6%,.,.,.
Cc1ccc(CNC(=O)C(C)n2c(=O)cc(C(F)(F)F)c3c(C)nn(C)c32)cc1 (centres undefined),-9.8%[46.1 µM],-29.2%,7.1,.,.
Fc1ccc2[nH]c(-c3cccs3)cc2c1,-3.2%[46.1 µM],17.0%,-2.4,.,-1.3%[46.1 µM]
Cc1ccc(Nc2nc(-c3ccc(S(=O)(=O)N4CCCC4)cc3)cs2)cc1C,?,?,.,3.98µM*,?
COc1ccccc1-c1nnc(SCC(=O)Nc2nc(-c3ccccc3)cs2)n1C,23.1µM*,31.6µM*,-24.6,?,23.1µM*
CCn1c(C)c(C)c2cc(C(=O)NCc3cccc(C)c3)ccc21,-26.0%[46.1 µM],7.0%,0.0,.,.
COc1ccc(-c2oc3ccccc3c(=O)c2OC(=O)c2ccc(C)cc2)cc1,4.9%,15.6%,-74.6*,9.6%,-18.2%
CCn1nc(C(=O)OCc2c(C)noc2C)c2ccccc2c1=O,6.8%,-4.5%,-22.6,42.7%,8.6%
CC(=O)Nc1sc2c(c1C(c1ccc(F)cc1)N1CCOCC1)CCCC2 (centres undefined),-25.2%,?,-86.2*,7.9%,12.6µM*
O=C(Cc1c[nH]c2ccccc12)N/N=C/c1ccc(F)cc1,?,-2.6%,21.8,9.3%,0.1%
CC(Oc1ccc(Cl)cc1)C(=O)NCCN1C(=O)S/C(=C\c2cccnc2)C1=O (centres undefined),?,39.8µM*,-70.6*,?,?
COc1ccc(-n2ncc(S(=O)(=O)c3ccccc3)c2-c2ccc(Cl)cc2)cc1,?,?,?,10µM*,?
CC(C)C(NC(=O)c1ccc2c(c1)OCO2)C(=O)N/N=C/c1cccs1 (centres undefined),?,9.0%,13.5,-2.0%,-11.3%
COc1ccc(N2CCN(C(=O)c3ccc(N(C)S(=O)(=O)c4ccc(OC)cc4)cc3)CC2)cc1,?,?,-62.7*,?,-0.1%[46.1 µM]
CCCn1c2c(c(O)c(C(=O)Nc3ccccc3)c1=O)CCCC2,-8.0%,5.6%,36.9,10µM*,4.0%
CC1(C)CC(=O)C2=C(C1)NC1=C(C(=O)c3ccccc31)C2c1cccnc1 (centres undefined),.,-18.2%,?,-15.7%,.
COc1ccccc1N1CCN(c2ccc(=O)n(CC(=O)NCc3ccc(F)cc3)n2)CC1,5.1%[46.1 µM],?,-0.8,.,.
CCN(C(=O)COC(=O)/C(=C/c1ccccc1)n1nnnc1C)C1CCCCC1,-7.8%,22.4µM*,?,?,12.6µM*
COc1ccc(/C=C/C(=O)Nc2ccc(OC)nc2)cc1,19.0%,1.9%,2.2,-26.6%,0.5%
COC(=O)c1c(NC(=O)CSc2nccn2C)sc(C)c1C,21.8%,-4.8%,-3.3,?,-10.8%
COc1cccc(Cn2cccc(NC(=O)Nc3ccccc3C)c2=O)c1,.,?,-16.7,10µM*,.
CCOC(=O)c1c(S(=O)(=O)N2CCCC(C(=O)Nc3ccc(C)cc3C)C2)c(C)n(CC)c1C (centres undefined),-10.6%[46.1 µM],0.0%,-8.9,.,.
O=C(OC1CCOC1=O)c1ccccc1C(=O)c1ccc(Cl)c([N+](=O)[O-])c1 (centres undefined),.,-29.3%,.,11.2µM*,.
